From ChEMBL document CHEMBL3988442, “University of Dundee, Small-Polar-MMV Screening Library” (2021)
For some of these results: Potency and affinity values are given separately.

Legend:
Design in all cases: scale not given: direction of the effect not stated beside the values
[1] = molecular target: Protein translocase subunit SecA (Escherichia coli (strain K12)) (UniProt P10408); assay: Assay to Identify E. coli SecA ATPase Inhibitors; format: functional; conditions: 30 µM
[2] = molecular target: T1, Ubiquitin-activating enzyme e1, putative (Leishmania donovani (strain BPK282A1)) (UniProt E9BSI1); assay: Leishmania donovani Ubiquitin Activating Enzyme (LdE1); format: functional; conditions: 30 µM
T1 sequence (whole entry): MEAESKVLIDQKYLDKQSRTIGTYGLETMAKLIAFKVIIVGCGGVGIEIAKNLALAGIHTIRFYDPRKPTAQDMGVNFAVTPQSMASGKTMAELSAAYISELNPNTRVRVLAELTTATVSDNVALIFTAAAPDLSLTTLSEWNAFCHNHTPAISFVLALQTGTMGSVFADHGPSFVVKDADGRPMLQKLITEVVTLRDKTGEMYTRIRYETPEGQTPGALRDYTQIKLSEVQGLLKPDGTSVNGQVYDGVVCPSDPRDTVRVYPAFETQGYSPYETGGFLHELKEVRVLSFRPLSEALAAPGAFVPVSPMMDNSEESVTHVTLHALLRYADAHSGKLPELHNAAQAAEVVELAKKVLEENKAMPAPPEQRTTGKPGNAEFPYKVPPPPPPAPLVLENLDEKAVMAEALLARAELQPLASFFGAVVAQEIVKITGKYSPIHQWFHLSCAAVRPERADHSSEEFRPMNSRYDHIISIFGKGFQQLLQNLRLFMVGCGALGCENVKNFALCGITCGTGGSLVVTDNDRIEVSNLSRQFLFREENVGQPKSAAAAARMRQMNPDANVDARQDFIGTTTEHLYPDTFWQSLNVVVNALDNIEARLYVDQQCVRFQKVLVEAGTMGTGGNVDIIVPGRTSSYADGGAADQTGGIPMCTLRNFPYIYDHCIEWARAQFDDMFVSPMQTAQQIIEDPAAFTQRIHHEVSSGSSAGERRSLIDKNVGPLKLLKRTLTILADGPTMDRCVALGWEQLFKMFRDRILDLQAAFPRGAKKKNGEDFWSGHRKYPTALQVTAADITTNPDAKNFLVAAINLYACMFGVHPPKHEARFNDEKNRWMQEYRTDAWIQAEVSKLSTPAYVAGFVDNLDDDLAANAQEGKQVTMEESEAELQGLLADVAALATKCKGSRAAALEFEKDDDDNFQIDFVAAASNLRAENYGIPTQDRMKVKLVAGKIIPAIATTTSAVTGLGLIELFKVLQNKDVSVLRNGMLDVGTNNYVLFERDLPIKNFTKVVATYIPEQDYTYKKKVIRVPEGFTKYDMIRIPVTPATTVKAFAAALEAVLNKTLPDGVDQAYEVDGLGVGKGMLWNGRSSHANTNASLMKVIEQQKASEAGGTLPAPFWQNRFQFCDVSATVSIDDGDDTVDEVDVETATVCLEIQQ

[3] = molecular target: Sialic acid-binding Ig-like lectin 9 (Homo sapiens) (UniProt Q9Y336); assay: Hs-Siglec9 ALPHAscreen SOP 20170721; conditions: 10 µM
Sialic acid-binding Ig-like lectin 9 (Homo sapiens), sequence (Q9Y336 whole entry): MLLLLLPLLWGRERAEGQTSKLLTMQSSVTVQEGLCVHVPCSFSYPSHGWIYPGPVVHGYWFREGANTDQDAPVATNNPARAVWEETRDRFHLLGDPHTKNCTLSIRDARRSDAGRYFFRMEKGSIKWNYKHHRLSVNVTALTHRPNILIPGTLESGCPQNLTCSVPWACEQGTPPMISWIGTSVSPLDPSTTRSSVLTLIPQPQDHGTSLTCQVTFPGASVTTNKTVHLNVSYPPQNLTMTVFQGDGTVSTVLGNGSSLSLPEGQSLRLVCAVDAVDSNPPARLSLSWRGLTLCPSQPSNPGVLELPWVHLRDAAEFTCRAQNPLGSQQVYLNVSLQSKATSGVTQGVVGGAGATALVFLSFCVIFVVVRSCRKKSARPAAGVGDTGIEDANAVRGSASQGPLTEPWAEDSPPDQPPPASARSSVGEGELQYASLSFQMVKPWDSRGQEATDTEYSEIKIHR

[4] = test system: Trypanosoma cruzi; assay: Trypanosoma cruzi phosphomannomutase and mannose-1-phosphate guanylyltransferase assay; format: functional; conditions: 10 µM
[5] = molecular target: T2, Arginase-2, mitochondrial (Homo sapiens) (UniProt P78540); assay: in vitro enzyme assay to detect the production of urea directly proportional to the activity of Arginase II; format: functional; conditions: 33.3 µM; also: in the data most compounds retested in dose-response had high values
T2 sequence (whole entry): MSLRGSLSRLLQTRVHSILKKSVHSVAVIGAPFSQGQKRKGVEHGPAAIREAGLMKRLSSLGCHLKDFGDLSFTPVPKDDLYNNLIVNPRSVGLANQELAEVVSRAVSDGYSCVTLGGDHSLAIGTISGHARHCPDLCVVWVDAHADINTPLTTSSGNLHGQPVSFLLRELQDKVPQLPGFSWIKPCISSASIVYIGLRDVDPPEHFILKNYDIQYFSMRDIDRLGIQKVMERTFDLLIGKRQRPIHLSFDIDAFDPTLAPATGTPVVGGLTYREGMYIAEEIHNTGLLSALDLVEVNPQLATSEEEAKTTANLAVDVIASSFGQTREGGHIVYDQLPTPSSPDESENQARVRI

[6] = molecular target: T3, Proteasome subunit beta (Trypanosoma cruzi) (UniProt O96673); assay: Trypanosoma cruzi proteasome chymotrypsin-like activity (TcProtChymo) assay.; also: in the data most compounds retested in dose-response had high values; format: functional; conditions: 9.37 µM
T3 sequence (whole entry): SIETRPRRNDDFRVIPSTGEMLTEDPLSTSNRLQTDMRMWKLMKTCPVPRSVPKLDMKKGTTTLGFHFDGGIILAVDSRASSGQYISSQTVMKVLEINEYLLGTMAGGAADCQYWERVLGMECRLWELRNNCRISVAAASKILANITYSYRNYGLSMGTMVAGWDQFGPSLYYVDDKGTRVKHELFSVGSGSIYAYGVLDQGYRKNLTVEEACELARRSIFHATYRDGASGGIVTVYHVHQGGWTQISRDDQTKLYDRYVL

[7] = species on record: Homo sapiens; assay: To identify inhibition of the IFN signalling (Jak-Stat) pathway via expression of an eGFP reporter gene under the control of an IFN-stimulated response element (ISRE) containing MxA promoter.; format: functional; conditions: 30 µM
[8] = molecular target: T4, Tyrosyl-tRNA synthetase, putative (Trypanosoma cruzi (strain CL Brener)) (UniProt Q4DSP6); assay: Trypanosoma cruzi tyrosyl tRNA synthetase (TcYRS) _High Tyrosine SOP; format: functional; conditions: 30 µM; also: in the data most compounds retested in dose-response had high values
T4 sequence (whole entry): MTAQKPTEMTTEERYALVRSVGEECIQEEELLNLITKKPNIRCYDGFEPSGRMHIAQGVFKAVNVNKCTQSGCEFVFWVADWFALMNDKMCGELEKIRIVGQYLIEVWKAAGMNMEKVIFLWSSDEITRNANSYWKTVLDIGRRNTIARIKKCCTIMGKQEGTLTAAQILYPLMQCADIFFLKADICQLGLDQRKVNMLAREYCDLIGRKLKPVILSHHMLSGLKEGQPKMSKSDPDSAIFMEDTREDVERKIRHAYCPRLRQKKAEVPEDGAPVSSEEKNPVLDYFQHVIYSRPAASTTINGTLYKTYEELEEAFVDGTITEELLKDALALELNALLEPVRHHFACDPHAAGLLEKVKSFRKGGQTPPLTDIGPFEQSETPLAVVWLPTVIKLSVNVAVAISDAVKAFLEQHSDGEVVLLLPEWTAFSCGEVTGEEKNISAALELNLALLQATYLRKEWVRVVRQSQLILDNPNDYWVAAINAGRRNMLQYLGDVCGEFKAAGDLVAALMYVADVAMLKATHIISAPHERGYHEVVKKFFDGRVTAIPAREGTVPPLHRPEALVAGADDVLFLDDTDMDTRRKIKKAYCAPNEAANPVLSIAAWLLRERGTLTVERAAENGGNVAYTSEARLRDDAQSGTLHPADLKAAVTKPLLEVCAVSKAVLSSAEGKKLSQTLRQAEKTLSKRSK

[9] = molecular target: T4, Tyrosyl-tRNA synthetase, putative (Trypanosoma cruzi (strain CL Brener)); assay: Trypanosoma cruzi tyrosyl tRNA synthetase (TcYRS) SOP; format: functional; conditions: 30 µM
[10] = molecular target: Chromo domain-containing protein 1 (Saccharomyces cerevisiae (strain ATCC 204508 / S288c) (Baker's yeast)) (UniProt P32657); assay: ScCHD-1 Enzyme Inhibition Assay; format: functional; conditions: 30 µM; also: in the data most compounds retested in dose-response had high values
Chromo domain-containing protein 1 (Saccharomyces cerevisiae (strain ATCC 204508 / S288c) (Baker's yeast)), sequence (P32657 whole entry, the tested form may be a part): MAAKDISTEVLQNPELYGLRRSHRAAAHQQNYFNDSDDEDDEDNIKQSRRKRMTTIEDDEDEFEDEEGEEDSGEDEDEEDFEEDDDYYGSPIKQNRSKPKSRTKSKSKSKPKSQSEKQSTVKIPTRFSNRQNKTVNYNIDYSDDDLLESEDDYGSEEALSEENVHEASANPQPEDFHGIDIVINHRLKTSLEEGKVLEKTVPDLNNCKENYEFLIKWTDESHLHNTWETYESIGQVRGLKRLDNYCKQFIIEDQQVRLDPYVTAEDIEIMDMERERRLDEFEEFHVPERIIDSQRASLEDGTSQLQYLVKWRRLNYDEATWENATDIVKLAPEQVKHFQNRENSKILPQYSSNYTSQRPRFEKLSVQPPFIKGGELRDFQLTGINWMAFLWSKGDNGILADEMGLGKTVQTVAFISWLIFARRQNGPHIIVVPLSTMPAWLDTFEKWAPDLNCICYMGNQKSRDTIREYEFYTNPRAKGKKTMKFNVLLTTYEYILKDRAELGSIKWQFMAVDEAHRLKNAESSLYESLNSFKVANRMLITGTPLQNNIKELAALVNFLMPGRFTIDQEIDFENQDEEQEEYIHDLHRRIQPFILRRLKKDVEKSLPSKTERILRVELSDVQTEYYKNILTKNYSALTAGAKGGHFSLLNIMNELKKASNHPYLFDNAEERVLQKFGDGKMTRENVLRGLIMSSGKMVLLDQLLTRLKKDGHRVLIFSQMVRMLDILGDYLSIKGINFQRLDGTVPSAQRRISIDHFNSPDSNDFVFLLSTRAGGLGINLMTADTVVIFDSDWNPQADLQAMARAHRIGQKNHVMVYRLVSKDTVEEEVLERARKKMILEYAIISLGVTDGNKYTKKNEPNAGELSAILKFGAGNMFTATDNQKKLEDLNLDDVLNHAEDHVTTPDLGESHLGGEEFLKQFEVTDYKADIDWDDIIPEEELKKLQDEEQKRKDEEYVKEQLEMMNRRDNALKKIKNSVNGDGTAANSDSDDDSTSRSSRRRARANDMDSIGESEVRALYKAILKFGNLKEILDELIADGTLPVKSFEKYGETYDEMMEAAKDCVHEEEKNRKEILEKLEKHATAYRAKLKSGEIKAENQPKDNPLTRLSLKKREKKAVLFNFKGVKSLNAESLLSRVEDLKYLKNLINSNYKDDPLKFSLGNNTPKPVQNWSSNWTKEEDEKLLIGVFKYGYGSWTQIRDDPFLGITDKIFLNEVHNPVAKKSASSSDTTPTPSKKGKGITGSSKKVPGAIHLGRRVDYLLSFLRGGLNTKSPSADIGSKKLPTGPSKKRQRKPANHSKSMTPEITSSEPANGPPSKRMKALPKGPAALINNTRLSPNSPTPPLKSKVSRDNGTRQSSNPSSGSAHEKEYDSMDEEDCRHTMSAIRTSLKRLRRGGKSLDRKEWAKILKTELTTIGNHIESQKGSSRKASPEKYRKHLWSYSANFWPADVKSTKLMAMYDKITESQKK

Protein translocase subunit SecA (Escherichia coli (strain K12)), sequence (P10408 whole entry): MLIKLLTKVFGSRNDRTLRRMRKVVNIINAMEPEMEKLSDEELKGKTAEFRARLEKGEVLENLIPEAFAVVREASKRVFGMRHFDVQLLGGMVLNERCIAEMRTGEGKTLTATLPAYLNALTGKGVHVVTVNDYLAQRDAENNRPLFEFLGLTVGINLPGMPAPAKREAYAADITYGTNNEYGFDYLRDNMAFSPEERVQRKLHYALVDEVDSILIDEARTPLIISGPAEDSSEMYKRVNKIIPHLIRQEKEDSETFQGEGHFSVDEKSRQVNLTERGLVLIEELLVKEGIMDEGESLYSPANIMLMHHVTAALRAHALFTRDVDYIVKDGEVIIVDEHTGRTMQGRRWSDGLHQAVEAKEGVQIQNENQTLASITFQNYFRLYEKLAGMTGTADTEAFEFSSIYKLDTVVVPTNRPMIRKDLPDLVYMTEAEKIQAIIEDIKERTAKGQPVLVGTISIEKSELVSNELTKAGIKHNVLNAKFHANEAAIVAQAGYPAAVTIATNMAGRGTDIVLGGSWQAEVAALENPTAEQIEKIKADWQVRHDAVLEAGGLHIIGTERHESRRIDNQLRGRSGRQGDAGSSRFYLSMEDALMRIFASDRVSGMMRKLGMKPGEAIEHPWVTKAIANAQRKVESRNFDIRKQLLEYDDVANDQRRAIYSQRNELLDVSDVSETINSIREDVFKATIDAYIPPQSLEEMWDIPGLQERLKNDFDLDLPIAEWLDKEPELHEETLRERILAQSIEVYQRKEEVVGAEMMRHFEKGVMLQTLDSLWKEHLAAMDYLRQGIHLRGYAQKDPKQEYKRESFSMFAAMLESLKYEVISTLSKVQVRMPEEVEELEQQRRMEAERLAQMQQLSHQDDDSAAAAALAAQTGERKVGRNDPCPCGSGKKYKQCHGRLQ

| SMILES | Percent Effect [1] [%] | Percent Effect [2] [%] | Percent Effect [3] [%] | Percent Effect [4] [%] | Percent Effect [5] [%] | Percent Effect [6] [%] | Percent Effect [7] [%] | Percent Effect [8] [%] | Percent Effect [9] [%] | Percent Effect [10] [%] |
| --- | --- | --- | --- | --- | --- | --- | --- | --- | --- | --- |
| Cc1ncc2c(n1)CN(Cc1nc3ccccc3o1)CC2 | -2.9 | 8 | 3.11 | 4.02 | -2.22 | 3.31 | -20.5 | 25.8 | 28.2 | -12.9 |
| Cc1ccc(C(CNC(=O)NCc2cc[nH]n2)N2CCOCC2)o1 (stereo not given) | -3.05 | 12.8 | -4.81 | -4.04 | 0.82 | 14.1 | 24.3 | 2.39 | 10.8 | -3.31 |
| c1csc(CN2CCOCC3(CCN(C4CCOCC4)C3)C2)n1 (stereo not given) | -5.6 | 6.49 | -3.43 | -4.77 | -5.67 | 16.9 | -1.84 | 2.63 | -2.56 | -0.251 |
| CCc1nc(C2CCCN2C(=O)CCn2cncn2)no1 (stereo not given) | -0.886 | 0 | 9.32 | -1.49 | 1.02 | 3.51 | 3.97 | 0.98 | -2.35 | -0.634 |
| COc1ncc(C2(O)CCN(Cc3c(F)cccc3F)CC2)c(OC)n1 | -3.32 | 9.33 | -4.97 | 1.97 | -4.87 | 13.3 | 15.3 | 2.12 | 0 | -21.1 |
| CCc1nnc2n1CCN(Cc1nc(-c3ccoc3)no1)C2 | -4.35 | 5.13 | 5.33 | 4.22 | 1.64 | 9.47 | -10.4 | 12 | 22.9 | -4.51 |
| CC(Nc1cccc(CN2CCOC2=O)c1)C(=O)Nc1ccccc1F (stereo not given) | -0.263 | 7.69 | 0.909 | -1.41 | 4.51 | 3.5 | 29.9 | 2.39 | 8.43 | -5.9 |
| CCN1CCN(c2ccc(CNC(=O)c3c(C)noc3C)cn2)CC1 | -1.13 | 21.3 | -5.5 | 3.01 | 2.66 | 23.8 | 1.82 | 1.58 | 15.4 | -14.6 |
| CN(C)[C@@H]1CN(Cc2ccco2)C[C@@H]2CCCO[C@@H]21 | -2.22 | 6.49 | -4.86 | -5.16 | -1.22 | 9.27 | 3.2 | -0.526 | 7.69 | -3.13 |
| CCn1ccnc1CN1CCC(CCC(=O)Nc2ccccc2Cl)CC1 | -1.09 | 5.41 | 7.23 | 6.89 | 12.2 | -1.37 | 10.8 | 1.6 | 7.32 | 83.4 |
| CC(C)n1ccnc1C1CCN(C(=O)c2ccccc2)CC1 | -5.35 | 16.2 | 13.1 | 9.8 | 11.5 | 14 | 14.4 | 10.1 | 19.5 | -5 |
| Cc1ccc(C(N)c2cccc(S(C)(=O)=O)c2)cc1 (stereo not given) | -4.76 | 10.7 | 8.28 | -1.81 | 5.76 | 5.34 | 27 | 4.74 | 5.13 | -9.27 |
| CCc1nc(CN2CCCN(C(=O)COCC3CC3)CC2)cs1 | -1.44 | 12.8 | -6.97 | -0.282 | 0.82 | 9.64 | 6.06 | 11 | 22.9 | -6.08 |
| CC(C)CCN(C)C(=O)c1nc(S(C)(=O)=O)n2ccccc12 | -4.72 | 12.8 | -6.5 | 5.16 | 1.23 | 2.13 | 0.306 | 6.22 | 10.8 | -1.74 |
| COCc1cccc(NS(=O)(=O)c2cc(C(=O)O)cs2)c1 | -3.18 | 5.13 | -6.44 | 2.91 | 2.46 | 8.11 | 4.97 | 3.35 | 13.2 | -5.54 |
| Cc1ccc([C@@H]2CN(C(=O)c3cccnn3)C[C@H]2NC(=O)C2CC2)cc1 | -10.6 | 5.41 | 16.9 | 4.17 | 4.54 | 13.2 | 3.04 | 5.85 | 19.5 | -1.62 |
| O=C(NCCN1CCCCC1)c1ccoc1 | -6.92 | 7.79 | -0.674 | -7.28 | -2.66 | 4.21 | 14.7 | -2.94 | 0 | -4.75 |
| COc1ncccc1C(=O)N1CCn2c(COCC3CC3)cnc2C1C (stereo not given) | -3.37 | 3.9 | -3.01 | 1.07 | -1.62 | 8.21 | -16 | 4.74 | 7.69 | 1.11 |
| CCn1ccnc1CNCC1CCN(CC(O)c2ccccc2)CC1 (stereo not given) | -3.91 | -5.13 | -9.4 | 5.92 | 11.9 | -2.13 | 4.15 | 3.35 | 6.02 | -1.13 |
| c1ccc(OCc2nnc3n2CCN(CC2CCOCC2)C3)nc1 | -2.49 | 1.3 | -1.26 | -1.07 | -2.43 | -0.0883 | -3.47 | 0.526 | -89.7 | -2.56 |
| COCc1nc(C(=O)NS(=O)(=O)c2cc(F)ccc2F)cs1 | -3.64 | -2.56 | -5.81 | -1.41 | -1.64 | -0.939 | 22.9 | -0.478 | -6.02 | 4.47 |
| O=C(Cc1csc(-c2nnc[nH]2)n1)N1CCCC1Cn1cccn1 (stereo not given) | -1.04 | 8 | 5.84 | -0.402 | -3.1 | 8.74 | -1.78 | 2.63 | 5.13 | -9.48 |
